NIH3T3 tox = cytotoxic compounds in NIH 3T3 cells. NIH 3T3 viability, CellTiter-Glo ATP luminescence, 48-72 h. Potency, µM (doses to about 96.7 µM), for the others: top-dose activity change, negative = cytotoxicity, actives largely listed as inhibitors. 94,000 tested, 4.3% active. AID 1345082; also: % is scaled to controls: 0 for no effect and ±100 for the full control effect; nearly all actives have a fitted effect of over 55% in size
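Viability of NIH 3T3 cells after 48 or 72 hr compound treatment at 37 °C was assessed by CellTiter-Glo, with luminescence imaged following a 10 min room-temperature step.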
hNpr1 antagonist = blocks ANP-stimulated signaling of human Npr1 receptor; Potency, µM (highest dose often 46.3 µM), inactives show at the highest dose activity change, negative = inhibition, usual class: inhibitors; AID 1347048; P16066; 76,000 tested, 1.6% active; HEK293 hNpr1 GloSensor cGMP, ANP-stimulated luminescence; calls by dose curve; also: % is scaled to controls: 0 for no effect and ±100 for the full control effect; nearly all actives have a fitted effect of over 60% in size
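Compound pre-incubated 30 min at room temperature on GloSensor-loaded HEK293 cells stably carrying hNpr1 and the pGS-40F cGMP biosensor. Stimulation uses hNppA at 0.1 nM final; luminescence is taken at baseline and 20 min post-agonist.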
GPT2 inhibitor = blocks human glutamate pyruvate transaminase 2. 100,000 tested, 0.25% active. Q8TD30. Recombinant GPT2, coupled pyruvate oxidase/HRP Amplex Red fluorescence. Potency, µM (highest dose often 57.7 µM), inactives show at the top dose activity change, negative = inhibition, most hits filed as inhibitors. AID 1671188; also: % is scaled to controls: 0 for no effect and ±100 for the full control effect; nearly all actives have a fitted effect of over 60% in size
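GPT2 10ng/uL, a-KG 250uM, L-Ala 2mM, HEPES pH7.5 + 0.0001% Tween; 30 min RT. Then Amplex mix (PO/HRP/ThPP), 30 min RT dark, fluorescence. AOA 50uM used as positive control.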
Luciferase inh = Photinus pyralis luciferase inhibition; P08659; purified P. pyralis luciferase, luminescence, biochemical; Potency, µM (series often up to 115 µM), most hits filed as inhibitors; 76,000 tested, 2.5% active; also: % is scaled to controls: 0 for no effect and ±100 for the full control effect; nearly all actives have a fitted effect of over 65% in size
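Inhibitors were tested against purified firefly luciferase in a biochemical, low-substrate format (both substrates at 10uM) and luminescence measured with a CCD imager.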
HEK293 tox = cytotoxic compounds in HEK 293 cells; HEK 293 viability, ATP luminescence (CellTiter-Glo), 48-72 h; Potency, µM (titrated, usually from 115 µM), for inactives: at the top dose activity change, negative = cytotoxicity, hits mostly inhibitors; 94,000 tested, 6.6% active; also: % is scaled to controls: 0 for no effect and ±100 for the full control effect; nearly all actives have a fitted effect of over 60% in size
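Cells seeded first (HEK 293, 250 cells/well), then compound added by pintool. Incubation ran 48 or 72 hr at 37 degree Celsius. CellTiter-Glo was added and luminescence imaged after 10 min at room temperature.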
NPR1 antag cnf = hNpr1 antagonism, confirmation assay; shares compounds with hNpr1 antagonist; HEK293 hNpr1 cGMP GloSensor luminescence, ANP-stimulated; Potency, µM (highest dose often 57.6 µM), without a hit: at the highest dose activity change, negative = inhibition, most hits filed as inhibitors; 1,400 tested, 76% active; calls by dose curve; also: nearly all actives have a fitted effect of over 70% in size
Npr2 selectivity = hNpr2 antagonism, selectivity versus Npr1 | shares compounds with hNpr1 antagonist | HEK293 hNpr2 GloSensor cGMP luminescence, CNP-stimulated | Potency, µM (series often up to 57.6 µM), for inactives: at the highest dose activity change, negative = inhibition, hits mostly inhibitors | 1,400 tested, 67% active | AID 1347046; calls by dose curve; also: nearly all actives have a fitted effect of over 70% in size
Target sequence (P20594 whole entry, looked up): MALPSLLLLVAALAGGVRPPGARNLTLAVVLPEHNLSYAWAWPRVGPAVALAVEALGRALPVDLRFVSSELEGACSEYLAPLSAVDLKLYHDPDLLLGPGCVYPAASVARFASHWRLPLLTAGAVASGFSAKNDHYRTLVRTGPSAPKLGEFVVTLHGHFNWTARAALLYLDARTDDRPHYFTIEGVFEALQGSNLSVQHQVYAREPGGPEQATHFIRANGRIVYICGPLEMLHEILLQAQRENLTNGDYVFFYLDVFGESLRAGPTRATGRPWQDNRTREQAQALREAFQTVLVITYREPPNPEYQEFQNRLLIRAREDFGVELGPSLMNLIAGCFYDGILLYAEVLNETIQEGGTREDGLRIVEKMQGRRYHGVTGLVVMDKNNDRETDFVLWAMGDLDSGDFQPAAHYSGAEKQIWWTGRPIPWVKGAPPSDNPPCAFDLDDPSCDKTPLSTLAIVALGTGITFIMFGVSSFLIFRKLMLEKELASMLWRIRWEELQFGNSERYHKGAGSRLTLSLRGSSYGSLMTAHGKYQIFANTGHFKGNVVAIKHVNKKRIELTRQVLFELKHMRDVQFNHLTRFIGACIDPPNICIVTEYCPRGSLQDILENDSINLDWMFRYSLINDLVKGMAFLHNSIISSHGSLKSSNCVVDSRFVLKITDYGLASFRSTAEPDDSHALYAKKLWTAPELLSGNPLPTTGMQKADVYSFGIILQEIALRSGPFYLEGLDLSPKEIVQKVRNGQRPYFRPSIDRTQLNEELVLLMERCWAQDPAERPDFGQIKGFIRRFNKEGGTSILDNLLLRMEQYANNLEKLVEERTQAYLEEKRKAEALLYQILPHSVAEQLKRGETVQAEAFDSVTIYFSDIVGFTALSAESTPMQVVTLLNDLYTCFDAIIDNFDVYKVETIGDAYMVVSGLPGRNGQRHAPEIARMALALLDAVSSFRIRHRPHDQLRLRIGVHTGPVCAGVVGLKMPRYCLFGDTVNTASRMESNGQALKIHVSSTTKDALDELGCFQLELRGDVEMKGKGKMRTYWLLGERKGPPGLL
FLuc inh counter = FLuc enzyme inhibition, Npr1 counter-screen; shares compounds with hNpr1 antagonist; purified FLuc enzyme, luminescence, Km substrate; Potency, µM (titrated, usually from 57.6 µM), for the others: at the top dose activity change, negative = inhibition, actives largely listed as inhibitors; 1,400 tested, 0.7% active; AID 1347047; also: series mostly up to about 58 µM; 0% is about no effect
GloSensor cGMP = counter-screen for Npr1 antagonists: GloSensor control cell line; shares compounds with hNpr1 antagonist; HEK293 GloSensor cGMP, SNP-stimulated, luminescence; Potency, µM (titrated, usually from 57.6 µM), for inactives: at the top dose activity change, negative = inhibition, hits mostly inhibitors; 1,400 tested, 69% active; AID 1347051; calls by dose curve; also: % is scaled to controls: 0 for no effect and ±100 for the full control effect; nearly all actives have a fitted effect of over 70% in size
* hit, by the source's call; i = inactive; ? = inconclusive; · = no result given; [ ] = dose if it differs, or a comment. Compounds with a hit are over-represented: about 10% of the library has one in this group of screens. Unless noted, calls follow the shape of the dose curve; as a rule, active = well fitted curve in the direction sought with a large enough effect; inconclusive = small, poorly fitted or top-dose-only effect, or another doubt; inactive = no such curve, though single readings can be large; an effect the other way counts as inactive or inconclusive. Potency is read from the fitted curve at half-maximal effect.

SMILES	NIH3T3 tox	hNpr1 antagonist	GPT2 inhibitor	Luciferase inh	HEK293 tox	NPR1 antag cnf	Npr2 selectivity	FLuc inh counter	GloSensor cGMP
O=C(O)c1ccc(CN2Cc3[nH]cnc3C[C@H]2c2nc(-c3ccc(F)cc3)no2)cc1	-21%[138 µM]	-1%[70.6 µM]	2%[88.5 µM]	i	-22%[172 µM]	·	·	·	·
Cc1ccc(C(=O)N2CCCC2c2nc(CCOCC3CC3)no2)cn1 (centres undefined)	3%	3%	i	i	i	·	·	·	·
COc1ccc(OC)c(CNC(=O)c2cccc3c2CCN3C(=O)c2ccc(F)cc2)c1	?	?	-12%	i	?	?	?	4%	?
COCCC(=O)N1CCCC(Cc2nc(C3CCOCC3)no2)C1 (centres undefined)	i	-18%	-15%	i	3%	-7%	1%	1%	2%
O=C(CCCc1ccccc1)N1CCCC(Cc2nc(C3CCOCC3)no2)C1 (centres undefined)	?	0%	0%	i	?	·	·	·	·
COc1ccccc1CN1CCc2nc(C(=O)Nc3ccc(Cl)cc3)oc2CC1	50µM*	13µM*	i	i	28µM*	14µM*	18µM*	0%[86.2 µM]	13µM*
O=C1NCC(=O)N2CC3(CCN(S(=O)(=O)c4ccccc4)CC3)CC12 (centres undefined)	-4%	·	-1%	·	-3%	·	·	·	·
Cc1cc(=O)n(CC(=O)Nc2ccc(Cl)cc2F)c(N(C)Cc2ccccc2)n1	-33%	13µM*	-12%	i	?	24µM*	?	3%	?
COc1ccc(Cl)cc1C(=O)N1CCN(C(=O)c2nnn3c2COC(c2ccccc2)C3)CC1 (centres undefined)	?	?	i	i	?	?	?	2%	-25%
CC1Oc2ccc(NC(=O)Cc3ccccc3)cc2CN(Cc2ccc(Cl)cc2)C1=O (centres undefined)	?	11µM*	-1%	i	?	22µM*	19µM*	4%	17µM*
COc1cccc(CNC(=O)C2CCN(c3cc(C(F)(F)F)ncn3)CC2)c1	-22%	?	i	i	-13%	?	?	0%	?
Cc1ccc(CNC(=O)N2CCC(Oc3ccc(-c4noc(C)n4)cc3)C2)cc1 (centres undefined)	?	20µM*	-6%	i	?	?	-28%	-17%	-18%
Cc1nn(-c2ccc(C(F)(F)F)cc2)c(C)c1[C@@H]1C=C[C@@H](NC(=O)C2CCCCC2)C1	?	?	i	i	?	·	·	·	·
COc1ccc2ccc(OCc3nc(C(=O)N(C)Cc4cc(C)no4)co3)cc2c1	?	?	i	i	?	31µM*	?	-22%	?
O=C(C1CCCCC1)N1CC[C@H](c2nc3ccc(C(F)(F)F)cc3[nH]2)C1	?	0%[70.6 µM]	-3%[88.5 µM]	i	?	·	·	·	·
COCc1cccc(-c2ccc3ncn(-c4ccc(F)cc4F)c(=O)c3n2)c1	?	4%[70.6 µM]	i	i	-23%[172 µM]	·	·	·	·
COc1ccccc1CN1CCNc2cnc(Oc3ccccc3)cc2C1	?	-14%[70.6 µM]	i	i	?	·	·	·	·
CC(C)NC(=O)N(C1CC1)C1CCOC2(CCN(C(=O)c3ccc4nc[nH]c4c3)CC2)C1 (centres undefined)	-2%	1%	i	i	4%	·	·	·	·
CCNC(=O)C1CCc2ncc(-c3ccsc3)n2C1 (centres undefined)	-4%	0%	4%	i	2%	·	·	·	·
COc1ccc(CN2CCCCC23Cc2ccccc2CNC3=O)c(OC)n1 (centres undefined)	?	·	?	·	?	?	17µM*	-1%	4%
O=C(C1CCCC1)N1CCN(Cc2ccccc2-c2ccccc2F)CC1	?	·	i	·	?	·	·	·	·
O=C(NCc1cccs1)c1cn2cc(-c3ccccc3)sc2n1	?	·	-22%	·	?	·	·	·	·
CCOc1ccc(C(=O)N2CCN(c3cc(-c4ccc(Cl)cc4)[nH]n3)CC2)cc1	?	13µM*	-4%	i	?	22µM*	19µM*	-3%	15µM*
CCCCOc1ccc(C(=O)N2CCC(Cc3nc(-c4ccccc4)no3)CC2)cc1	?	10µM*	i	i	?	17µM*	14µM*	4%	12µM*
CC(=O)NC1(C)CCN(Cc2ccc(-c3ccc([S+](C)(=O)[O-])cc3)cc2)C1 (centres undefined)	-12%[138 µM]	0%[70.6 µM]	-17%[88.5 µM]	i	?	·	·	·	·
SMILES	NIH3T3 tox	hNpr1 antagonist	GPT2 inhibitor	Luciferase inh	HEK293 tox	NPR1 antag cnf	Npr2 selectivity	FLuc inh counter	GloSensor cGMP
O=C(NCCc1cccc(Oc2ccccc2)c1)[C@H]1CCC[C@H](O)C1	-35%	14µM*	1%[11.5 µM]	i	?	24µM*	22µM*	1%	22µM*
COc1cccc(CC(=O)N2CCC(c3n[nH]c(=O)n3-c3ccccc3)CC2)c1	-21%	3%	i	i	-3%	·	·	·	·
CC1=C[C@@H](CN2CCN(c3ncccn3)CC2)[C@H](C(C)C)C[C@H]1Cc1nnc(-c2ccccc2F)o1	40µM*	-21%	1%	i	32µM*	?	?	-2%	27µM*
CN1CCN(c2nc3c(c(=O)[nH]2)CCN(CC2CCCCC2)CC3)CC1	-2%	-3%	i	i	6%	·	·	·	·
Clc1ccc(C2CN(c3cc(C4CC4)ncn3)CCO2)cc1 (centres undefined)	?	11µM*	-27%	i	25µM*	19µM*	22µM*	0%	17µM*
O=C(CN1CCCc2nc(-c3ccccc3)ncc2C1=O)NCCc1c[nH]c2ccccc12	?	10µM*	3%	i	?	27µM*	?	-10%	22µM*
COc1ccc(S(=O)(=O)N2CCC3(CC2)CC(N(C)Cc2ccccc2)CCO3)cc1 (centres undefined)	?	11µM*	i	i	?	27µM*	?	1%	?
COc1cccc(-c2noc(CC3CCN(C(=O)c4ccc(C(C)C)cc4)CC3)n2)c1	?	10µM*	0%	i	35µM*	14µM*	17µM*	-5%	14µM*
